The list is not random: actives were taken first. Their share in the collection is about 7.5%.
ELG1 genotoxic = induces genotoxicity in HEK293T cells with luciferase-tagged ELG1 | AID 504466 | Potency, µM (highest dose often 46 µM), for the others: at the highest dose activity change, positive = activation, most hits filed as activators | hit rate 1.3% among 330,000 | HEK293T ELG1-luciferase reporter, luminescence, 16 h; further: % of control where 0% means no effect; nearly all actives have a fitted effect of over 60% in size
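Genotoxic stress is detected as increased luminescence from luciferase-tagged ELG1 in HEK293T cells, measured with ONE-Glo after a 16 hr treatment at 37 °C.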
NPC1 prom act = activators of NPC1 promoter; hit rate 2.4% among 320,000; Huh7 NPC1 promoter luciferase reporter, 24 h; Potency, µM (doses to about 9.22 µM), for the others: top-dose activation, most hits filed as activators; further: % of control where 0% means no effect; nearly all actives have a fitted effect of over 60% in size
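Readout is luciferase luminescence, reflecting NPC1 promoter activation in stably transfected Huh7 cells after 24 h compound exposure at 37 °C in reduced-serum medium with 10% FBS.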
KinaseGlo FLuc = counter-screen: inhibitors of Kinase-Glo firefly luciferase. Q27757. Kinase-Glo luciferase, ATP luminescence, 8 min. Potency, µM (top dose mostly 38.3 µM), without a hit: top-dose activity change, negative = inhibition, most hits filed as inhibitors. hit rate 0.28% among 200,000; further: on the % scale 0 is the no-effect control and ±100 the full control effect; nearly all actives have a fitted effect of over 60% in size
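Recombinant Kinase-Glo luciferase, 10 uM ATP (linear range), luciferin; imidazole pH 7.2 / KCl / MgCl2 / Tween / BSA buffer; 8 min RT; luminescence.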
SMN2 splice up = increases expression of the SMN2 splice variant | HEK293 SMN2-luciferase splicing reporter, luminescence, 30-36 h | Potency, µM (top dose mostly 46.1 µM), for inactives: top-dose activity change, positive = activation, usual class: activators | hit rate 2.8% among 210,000 | AID 1458; further: % of control where 0% means no effect; nearly all actives have a fitted effect of over 55% in size
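qHTS luciferase splicing reporter: luminescence rises when SMN2 exon 7 is included in transfected HEK293 cells. Compound exposure lasted 30-36 h at 37C, with 4.5 mM final sodium butyrate as control, followed by a ONE-Glo read.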
Rab9 promoter act = activates the Rab9 promoter | Huh7 Rab9 promoter-luciferase reporter, luminescence, 24 h | Potency, µM (top dose mostly 9.22 µM), inactives show at the top dose activation, negative = inhibition, most hits filed as activators | hit rate 2.8% among 320,000 | AID 485297; further: % of control where 0% means no effect; nearly all actives have a fitted effect of over 60% in size
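Measured in stably transfected Huh7 cells bearing a Rab9 promoter–luciferase construct: 24 h compound treatment at 37 °C, followed by luminescence detection.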
FLuc modulator = counter-screen for miR-21 project: firefly luciferase inhibitors or activators. P08659. purified FLuc, Km substrates, luminescence inhibition. Potency, µM (top dose mostly 57.5 µM), for the others: top-dose activity change, negative = inhibition, hits mostly inhibitors. hit rate 6.9% among 360,000. AID 588342;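 further: plate controls were vehicle for no effect and reference inhibitor for full effect; nearly all actives have a fitted effect of over 55% in size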
Target sequence (P08659 whole entry, looked up): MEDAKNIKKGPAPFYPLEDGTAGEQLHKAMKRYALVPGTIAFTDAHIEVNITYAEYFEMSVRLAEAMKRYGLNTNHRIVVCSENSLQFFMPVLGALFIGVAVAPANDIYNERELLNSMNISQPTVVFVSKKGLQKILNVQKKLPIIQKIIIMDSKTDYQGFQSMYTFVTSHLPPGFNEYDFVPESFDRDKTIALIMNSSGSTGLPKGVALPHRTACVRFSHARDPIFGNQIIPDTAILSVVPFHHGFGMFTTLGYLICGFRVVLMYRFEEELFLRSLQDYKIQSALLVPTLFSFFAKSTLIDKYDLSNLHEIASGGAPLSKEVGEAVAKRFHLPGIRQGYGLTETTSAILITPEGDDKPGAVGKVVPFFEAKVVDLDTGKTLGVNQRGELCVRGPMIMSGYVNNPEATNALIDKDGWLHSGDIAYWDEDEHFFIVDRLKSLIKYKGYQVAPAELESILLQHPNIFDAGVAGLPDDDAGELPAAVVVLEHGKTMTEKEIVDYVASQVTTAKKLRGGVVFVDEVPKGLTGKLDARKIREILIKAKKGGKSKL
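Purified P. pyralis luciferase (10nM final) with 10uM D-luciferin and 10uM ATP (Km levels) in 50mM Tris acetate pH 7.5, 10mM Mg acetate, 0.01% Tween-20, 0.05% BSA; qHTS 6-point titration, ~60 µM downward; luminescence read.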
The depositor's hits bear a star; ? = inconclusive; / = no result given; [ ] = another dose, or the depositor's remark. The call rests on the fitted dose curve; in most records, active means well fitted curve in the direction sought with a large enough effect; inconclusive means small, poorly fitted or top-dose-only effect, or another doubt; inactive means no such curve, though single readings can be large; an effect the other way counts as inactive or inconclusive. Potency means the concentration at half of the fitted maximal effect.

SMILES	ELG1 genotoxic	NPC1 prom act	KinaseGlo FLuc	SMN2 splice up	Rab9 promoter act	FLuc modulator
O=c1cc(-c2ccccc2)oc2c(O)c(O)ccc12	/	/	-4.2%	-70.6%	/	/
COC(=O)CCNC(=O)c1ccc2nc(Cc3ccc(OC)c(OC)c3)oc2c1	18.5%	?	/	/	?	16.9µM*
Cc1nnc(NC(=O)c2ccc(S(=O)(=O)N3CCCCC3)cc2)s1	3.2%	/	/	/	/	/
Cc1ccnc(NC(=O)c2cccc(S(=O)(=O)N3CCCC3)c2)c1	-1.0%	13.9%	/	/	24.3%	-14.4%
Cc1ccc(N(C(=O)c2csnn2)C(C(=O)NC2CCCCC2)c2cccnc2)cc1 (stereo not given)	0.2%	-5.3%	/	/	1.9%	-0.1%
O=C(O)CSc1ncnc2c1sc1nc(-c3ccccc3)c3c(c12)CCC3	3.7%	0.5%	/	/	-0.8%	10.7µM*
COc1cccc(OC)c1CC1SC(=O)NC1=O (stereo not given)	3.5%	7.3%	-0.1%	-16.0%	13.8%	-15.7%
CCOC(=O)c1ccc(N=Nc2c(C)c(C#N)c(O)[nH]c2=O)cc1	?	15.8%	-4.3%	49.9%	4.47µM*	2.69µM*
CCOC(=O)N/N=C/c1cn(CCCOc2ccc(C)cc2)c2ccccc12	-1.5%	1.78µM*	-2.4%	-70.3%	?	-3.4%
O=C(N/N=C/c1ccc(OCc2ccccc2)cc1)c1cccs1	7.8%	?	-1.6%	-0.5%	?	-11.5%
COc1ccc(OCC(=O)Nc2cccc(C(=O)Nc3ccccc3C(=O)O)c2)cc1	0.3%	1.0%	-0.3%	12.9%	-1.8%	23.9µM*
Cc1ccc(-c2ccc(SCC(=O)N3CCc4ccccc43)nn2)cc1	9.6%	1.3%	-2.6%	23.0%	16.1%	?
COc1ccccc1C(=O)NC(=O)COC(=O)CNC(=O)c1ccccc1F	0.7%	/	/	/	/	/
CN/N=C(\Cc1nc2ccccc2[nH]1)c1ccc([N+](=O)[O-])cc1	12.9%	?	-4.0%	?	?	16.9µM*
O=C(Nc1ccc(Cl)cc1F)C1CC1c1ccccc1 (stereo not given)	13.2%	19.9%	/	/	23.7%	?
Fc1ccc(/C=N/Nc2nc3ccccc3[nH]2)cc1F	10.3%	?	0.6%	12.3%	29.1%	12µM*
COc1ccccc1-n1c(C)cc(/C=C2\C(=N)N3N=C(CC(=O)N4CCOCC4)SC3=NC2=O)c1C	7.0%	4.2%	/	/	-1.6%	23.9µM*
CC1CCc2c(sc(NC(=S)NC(=O)c3ccccc3)c2C#N)C1 (stereo not given)	14.3%	27.0%	/	/	29.2%	?
COc1cc(/C=C/C(=O)OCC(=O)Nc2cc(S(=O)(=O)N(C)C)ccc2Cl)ccc1O	0.7%	0.1%	/	/	-4.5%	?
COc1cccc(CNC(=O)CCCCCn2c(=O)[nH]c3cc(OC)c(OC)cc3c2=O)c1	/	/	/	7.2%	/	-8.4%
OCCC1CN(Cc2nc3ccc(F)cc3[nH]2)CCN1C1CCCC1 (stereo not given)	0.0%	-1.2%	/	/	1.3%	3.5%
O=C(Nc1ccccc1[N+](=O)[O-])C1COc2ccccc2O1 (stereo not given)	?	2.82µM*	/	/	3.55µM*	9.53µM*
CN(C)c1cccc(C(=O)Nc2ccc(-c3nc4ccccc4s3)cc2)c1	/	/	/	/	/	5.36µM*
COCCn1c(C)cc(C(=O)COC(=O)c2ccc(Br)o2)c1C	4.11µM*	3.16µM*	-9.6%	26.0%	?	1.9µM*
COC(=O)N/N=C/c1ccccc1OCc1ccccc1	8.9%	-2.2%	-2.2%	10.4%	-4.8%	-1.8%
SMILES	ELG1 genotoxic	NPC1 prom act	KinaseGlo FLuc	SMN2 splice up	Rab9 promoter act	FLuc modulator
CCOc1ccc(C(=O)Cc2cc3cccc(OC)c3oc2=O)cc1	3.0%	1.0%	/	/	1.1%[1.84 µM]	?
CCc1ccc(CN(C)C(=O)c2cc(COc3ccc(OC)cc3Cl)on2)nc1	?	3.16µM*	/	/	?	15.1µM*
COc1ccc(NC(=O)CCC(=O)Nc2ccc3nc(N4CCOCC4)cc(C)c3c2)c(OC)c1	?	?	/	/	2.51µM*	2.69µM*
Cc1ccc2oc(C(=O)Nc3ccc(S(=O)(=O)N4CCCCC4C)cc3)cc(=O)c2c1 (stereo not given)	/	/	/	1.3%	/	-1.5%
COc1ccc(SC[C@H](Cc2ccccc2)N2CC[C@@H](NC(=O)OCc3ccccc3)CCC2=O)cc1	-6.8%	-2.7%	/	/	-1.3%	3.9%
CC1C(O)=C(c2nc3ccccc3[nH]2)C(=N)N1c1ccccc1 (stereo not given)	?	25.6%	-0.1%	25.6%	20.8%	16.9µM*
Cc1cccc(-n2ncc3c(NCc4ccco4)ncnc32)c1	?	8.3%	0.0%	15.8µM*	?	12µM*
C=CCNC(=O)c1ccccc1NC(=O)C1CC(=O)N(C(C)C)C1 (stereo not given)	-0.1%	1.9%	/	/	-0.6%	5.0%
COc1cccc(CN(C(=O)c2cccs2)C2CCS(=O)(=O)C2)c1 (stereo not given)	2.1%	0.1%	/	/	-2.1%	0.2%
CCOC(=O)N1CCN(C(=O)c2ccc3oc(CCCc4ccccc4)nc3c2)CC1	?	1.58µM*	/	/	1.58µM*	6.01µM*
CCOc1ccc(NC(=O)CN(C)C(=O)c2cc(C)on2)cc1OCC	2.8%	-1.2%	/	/	-0.7%	7.7%
N#Cc1ccc(C(=O)OCC(=O)Nc2cccc(S(=O)(=O)NC3=NCCC3)c2)cc1	2.3%	/	/	/	/	/
COc1cccc(C(=O)Nc2sc3c(c2C(=O)O)CCCC3)c1	-1.0%	5.2%	/	/	11.7%	21.3µM*
Cc1cccc2c3nc4ccccc4nc3n(C)c12	5.0%	1.41µM*	/	/	4.47µM*	2.39µM*
COc1cccc(/C=C2\SC(=S)N(C(C)C(=O)NC3C=CS(=O)(=O)C3)C2=O)c1 (stereo not given)	9.2%	-5.9%	/	/	12.0%	?
CCN(C(=O)c1cc2cccc(OC)c2oc1=O)c1ccccc1	-5.1%	-3.9%	0.2%	10µM*	1.2%	1.2%
O=C(Nc1ccc2c(c1)OCCO2)c1ccccn1	1.03µM*	0.794µM*	12.6µM*	1.26µM*	0.316µM*	0.849µM*
Cc1ccc(NC(=O)c2cccc(C(=O)OC(C)C)n2)c(Br)c1	-1.2%	-3.1%	-0.3%	13.4%	-2.5%	?
Cc1nc2cncnc2n(-c2ccccc2)c1=O	/	/	-3.4%	-5.8%	/	/
CC(NC(=O)c1csc2ccccc12)C1CCCO1 (stereo not given)	?	11.6%	-3.3%	15.5%	1.9%	-10.6%
CCC(=O)Nc1cccc(NC(=S)NC(=O)c2cccs2)c1	?	?	-0.2%	28.2µM*	?	6.01µM*
CCOC(=O)c1cnc(SCc2ccccc2)nc1N	7.31µM*	1.58µM*	-0.8%	5.62µM*	0.891µM*	2.13µM*
COC(=O)Nc1nnc(/C=C/c2ccc(OC)cc2)s1	?	?	?	8.91µM*	3.55µM*	6.01µM*
O=c1[nH]cnc2nc(-c3ccccc3)c(-c3ccccc3)nc12	0.5%	-0.5%	4.2%	-0.9%	-2.2%	2.5%
O=S(=O)(c1ccccc1)[C@@]1(c2ccccc2)C[C@@H]2ON=C(c3cccc(-c4ccccc4)c3)[C@@H]2C1	-0.2%	-1.3%	/	/	-1.0%	-1.6%
O=C(Nc1cccc(C(F)(F)F)c1)n1cc(-c2ccccn2)c(N2CCOCC2)n1	-7.9%	-3.6%	-1.1%	-1.4%	12.0%	-2.5%
Cc1cccc(C(=O)Nc2nc(C)c(C(=O)Nc3ccc4c(c3)CCC4)s2)c1	9.0%	0.1%	-8.6%	?	-3.2%	6.75µM*
